Consider seven compounds from PubChem BioAssay AID624093 (National Center for Advancing Translational Sciences (NCATS), 2012).

Results filed as inconclusive are left out. Entries that show only a call come without a potency. Active and inactive are the calls of the source. Calls come from the whole dose curve; as a rule, active = well fitted inhibition curve with a large enough effect; inconclusive = small, poorly fitted or top-dose-only effect; inactive = flat fitted curve, though single readings scatter.

The assay deals with Dual specificity tyrosine-phosphorylation-regulated kinase 1A (Homo sapiens) (UniProt Q13627). Put plainly: Confirmation Assay for Inhibitors of Dyrk1a (Kinase-Glo Assay): KU probe. Conditions: Kinase-Glo ATP luminescence; series mostly up to 76.9 µM. A digest of the protocol: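 Recombinant human Dyrk1A (5 nM) was incubated with 8 uM DYRKtide and 2 uM ATP in Tris-HCl pH 7.5 with MgCl2, EGTA, cysteine and Triton X-100 for 2 h at room temperature; residual ATP was measured by Kinase-Glo luminescence.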
Background: Kinase-Glo reads ATP consumption through a luciferase reaction.
With `Cc1ccc(CNc2ccnc(-c3c(C)noc3C)n2)cc1`, the Potency result is “inactive”.
Take `COc1ccc(-c2nccc(NCc3ccc(Cl)c(Cl)c3)n2)cc1`: the Potency entry was “inactive”.
As for `c1cncc(CNc2cc(-c3ccc4c(c3)OCO4)ncn2)c1`, the Potency is 16400 nM (active).
In the case of `COc1ccc(-c2nccc(NCc3ccccc3)n2)cc1`, the Potency result was “inactive”.
Turning to `c1cc(-c2ccc3c(c2)OCO3)nc(Nc2ccc3c(c2)OCO3)n1`, the Potency was 130 nM (active).
Consider `Cc1noc(C)c1-c1ncccn1`, for which the Potency result was “inactive”.
For `COc1ccc(-c2ccnc(NCc3ccc(Cl)c(Cl)c3)n2)cc1` the value was 733 nM (active).
